# Results: PubChem BioAssay (NCATS)
# Inconclusive results are not listed. Activity calls are given as the source filed them. Unless noted, the call rests on the fitted dose curve; in most records, active means well fitted curve in the direction sought with a large enough effect; inconclusive means small, poorly fitted or top-dose-only effect, or another doubt; inactive means no such curve, though single readings can be large; an effect the other way counts as inactive or inconclusive.
# Experiments:
# [1] = molecular target: Guanidinoacetate N-methyltransferase (Homo sapiens) (UniProt Q14353); assay: Confirmatory Screen for Target Class Profiling of Small Molecule Inhibitors of Methyltransferases (AID 1745852; calls by dose curve; further: potency means the concentration at half of the fitted maximal effect; on activity change, negative = inhibition: on the % scale 0 is the no-effect control and ±100 the full control effect); conditions: activity change, negative = inhibition: at 57.3 µM (top of the series) unless noted
# [2] = molecular target: Nicotinamide N-methyltransferase (Homo sapiens) (UniProt P40261); assay: as above; conditions: MTase-Glo luminescence, SAH detection, recombinant enzyme; measured here: NNMT max response; stronger effect = lower value
# [3] = molecular target: Phenylethanolamine N-methyltransferase (Homo sapiens) (UniProt P11086); assay: as above; conditions: MTase-Glo luminescence, SAH detection, recombinant enzyme; measured here: PNMT max response; stronger effect = lower value
# [4] = NCATS anti-infectives library activity on HEK293 viability as a counter-qHTS vs the C. elegans viability qHTS (AID 1745854); further: potency means the concentration at half of the fitted maximal effect; on activity change, negative = cytotoxicity: on the % scale 0 is the no-effect control and ±100 the full control effect
# Summary of the method: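 Cytotoxicity counter-screen to a worm viability qHTS: CellTiter-Glo luminescence read 10 min after reagent addition. Compounds (final up to 41.7 uM, a 1:5 dilution series) incubated 24 hr at 37C with 1,500 HEK293 cells per well; digitonin control.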
# [5] = NCATS anti-infectives library activity on the primary C. elegans qHTS viability assay (AID 1745855; calls by dose curve; further: potency means the concentration at half of the fitted maximal effect)
# Summary of the method: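 GFP read-out by 488 nm laser cytometry at day 0, 3 and 7, gated on object perimeter, area and peak intensity, scored viability of PE254-GFP-FLuc worms exposed to compound in S medium with bacterial capsules at 21 °C.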
# [6] = Viability counterscreen for antagonist of constitutive androstane receptor (CAR) against the NCATS DSHEA and TCM libraries (AID 1794837);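 further: compound exposure lasted 24 h before viability reading; 0% is about no effect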
# Summary of the method: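 Cell viability, CellTiter-Fluor, Ex/Em 405/540 nm, 1 h at 37C. HepG2-CYP2B6-hCAR, 2,500 cells/well; cpds + CITCO 48 uM final (antagonist mode), 24 h, 37C/5% CO2.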
# [7] = Viability counterscreen for agonist of constitutive androstane receptor (CAR) against the NCATS DSHEA and TCM libraries (AID 1794838); further: 0% is about no effect
# Summary of the method: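 Viability by CellTiter-Fluor fluorescence, 405/540 nm, after 1 h at 37C. HepG2-CYP2B6-hCAR cells were exposed 24 h to test substances in presence of 0.75 uM PK11195 (final).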
# [8] = molecular target: Nuclear receptor subfamily 1 group I member 3 (Homo sapiens) (UniProt Q14994); assay: Primary qHTS for agonist of constitutive androstane receptor (CAR) against the NCATS DSHEA and TCM libraries (AID 1794839);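 further: HepG2 cells expressing human CAR with a CYP2B6 reporter plus PK11195 antagonist; 0% is about no effect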
# Summary of the method: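 Luminescence from ONE-Glo luciferase was the agonist read-out in HepG2-CYP2B6-hCAR cells exposed 24 h to test substances. Wells also held the CAR antagonist PK11195 at 0.75 µM final. Viability was by CellTiter-Fluor fluorescence.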
# [9] = HepG2 viability counterscreen (readout 2: ATP content) against the NCATS DSHEA and TCM libraries (AID 1794840); further: 0% is about no effect
# Summary of the method: (§1)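 1,000 HepG2 cells/well, 4 h attach; compounds ~24 h, 37C/5% CO2. Readout 1: GF-AFC 25 uM final, 30 min, fluorescence 380/510 nm. Readout 2: CellTiter-Glo, 30 min RT, luminescence.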
# [10] = HepG2 viability counterscreen (readout 1: protease activity) against the NCATS DSHEA and TCM libraries (AID 1794841);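 further: cells exposed to compounds for about 24 h before the protease read; 0% is about no effect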
# Summary of the method: as §1
# Chain of Phenylethanolamine N-methyltransferase (Homo sapiens) (P11086 whole entry, looked up): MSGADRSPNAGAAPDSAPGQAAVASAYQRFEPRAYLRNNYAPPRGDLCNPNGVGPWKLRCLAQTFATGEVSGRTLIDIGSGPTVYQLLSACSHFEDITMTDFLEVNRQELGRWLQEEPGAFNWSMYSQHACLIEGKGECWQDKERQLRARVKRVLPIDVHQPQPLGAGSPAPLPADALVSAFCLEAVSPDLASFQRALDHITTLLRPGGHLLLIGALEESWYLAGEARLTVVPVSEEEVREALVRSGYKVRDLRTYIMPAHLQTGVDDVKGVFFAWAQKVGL
# Chain of Nicotinamide N-methyltransferase (Homo sapiens) (P40261 whole entry, looked up): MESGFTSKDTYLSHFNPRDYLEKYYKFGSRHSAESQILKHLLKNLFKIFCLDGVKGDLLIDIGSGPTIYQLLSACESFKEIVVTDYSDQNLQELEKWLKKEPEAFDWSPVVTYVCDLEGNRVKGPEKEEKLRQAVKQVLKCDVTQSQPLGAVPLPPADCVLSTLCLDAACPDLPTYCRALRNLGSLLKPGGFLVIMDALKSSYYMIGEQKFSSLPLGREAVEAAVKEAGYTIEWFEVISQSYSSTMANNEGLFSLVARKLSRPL
# Chain of Nuclear receptor subfamily 1 group I member 3 (Homo sapiens) (Q14994 whole entry, looked up): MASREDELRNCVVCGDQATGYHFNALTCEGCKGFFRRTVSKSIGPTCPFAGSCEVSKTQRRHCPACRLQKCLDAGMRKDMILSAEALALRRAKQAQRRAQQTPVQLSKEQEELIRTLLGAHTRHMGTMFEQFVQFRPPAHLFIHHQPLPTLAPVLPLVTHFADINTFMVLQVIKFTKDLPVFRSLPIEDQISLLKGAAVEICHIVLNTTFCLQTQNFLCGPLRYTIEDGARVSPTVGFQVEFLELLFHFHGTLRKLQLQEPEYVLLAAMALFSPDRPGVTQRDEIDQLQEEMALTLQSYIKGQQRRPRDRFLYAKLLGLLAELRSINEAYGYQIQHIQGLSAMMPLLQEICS
smiles,measurement,setting,value
O=C(c1ccccc1)c1ccc2nc(NC(=O)c3csc(C4CCN(c5ncnc6ccsc56)CC4)n3)[nH]c2c1,"activity change, negative = inhibition",[1],0.0948%
same,activity,[2],-42%
same,activity,[3],-13.7%
same,Potency,[4],10 µM (active)
CNS(=O)(=O)CC1CCC(N(C)c2ncnc3[nH]ccc23)CC1 (stereo not given),"activity change, negative = inhibition",[1],-4.35%
same,activity,[2],-58.2%
same,activity,[3],-84.3%
C/C=C/c1cc(OC)c2c(c1)[C@@H](C)[C@@H](c1ccc(O)c(OC)c1)O2,"activity change, negative = inhibition",[1],-6.75%
same,activity,[2],-7.01%
same,activity,[3],-5.03%
NC[C@@](O)(c1ccc(Cl)cc1)c1ccc(-c2cn[nH]c2)cc1,"activity change, negative = inhibition",[1],0%
same,activity,[2],-0.549%
same,activity,[3],-0.0519%
C=C1C(=O)O[C@@H]2/C=C(\C)C(=O)/C=C/[C@](C)(O)C[C@@H](OC(=O)C(C)C)[C@@H]12,"activity change, negative = inhibition",[1],-3.22%
same,activity,[2],-1.46%
same,activity,[3],-0.934%
Cc1ncc(CCCN(C)C)cc1Nc1ncc2c(n1)-c1ccc(C(F)(F)F)cc1NC(=S)C2,"activity change, negative = inhibition",[1],2.13%
same,activity,[2],-20.1%
same,activity,[3],-4.31%
CN1CCN(C(=O)c2ccc3cc(CCNc4ncnc5ccc(C#N)cc45)ccc3c2)CC1,"activity change, negative = inhibition",[1],-3.33%
same,activity,[2],-11.9%
same,activity,[3],-8.1%
Cc1ccc([N+](=O)[O-])cc1S(=O)(=O)N(C)/N=C/c1cnc2ccc(Br)cn12,Potency,[1],30.4 µM (active)
same,activity,[2],-33.8%
same,activity,[3],-16.6%
C=C[C@H]1[C@H](O[C@@H]2O[C@H](CO)[C@@H](O)[C@H](O)[C@H]2O)OC=C(C(=O)OC)[C@H]1C/C=C(/C=O)[C@@H]1C(C(=O)OC)=CO[C@@H](O[C@@H]2O[C@H](CO)[C@@H](O)[C@H](O)[C@H]2O)[C@@H]1C=C,"activity change, negative = inhibition",[1],0% [at 19.1 µM]
same,activity,[2],0%
same,activity,[3],4.52%
Cc1cc(N2CCN([C@@H]3CN[C@H](C(=O)N4CCSC4)C3)CC2)n(-c2ccccc2)n1,Potency,[4],inactive
CCOCc1nc2c(N)nc3ccccc3c2n1CC(C)(C)O,Potency,[4],inactive
COc1c2c(cc3c1-c1c(cc4c(c1OC)OCO4)CC(C)C(C)C3)OCO2 (stereo not given),Potency,[4],inactive
C[C@@]1(O)[C@H](O)[C@@H](CO)O[C@H]1n1ccc(N)nc1=O,Potency,[4],inactive
CC(C)C(NC(=O)c1ccc2ccccc2n1)C(=O)NC(CC(=O)O)C(=O)COc1c(F)cccc1F (stereo not given),Potency,[4],inactive
Nc1ncnc2c([C@@H]3N[C@H](CO)[C@@H](O)[C@H]3O)c[nH]c12,Potency,[4],inactive
C[C@H](NC(=O)CCc1nc2ccccc2c(=O)[nH]1)c1ccccc1,Potency,[4],inactive
same,Potency,[5],inactive
CS(=O)(=O)c1ccc(-c2nnc(/C=C/c3nnc(-c4ccc(C#N)cc4)o3)n2-c2ccccc2Cl)nc1,Potency,[4],inactive
CC(C)c1cc(C(=O)N2CC[C@H](NC(=O)C3CC3)C2)n[nH]1,Potency,[4],inactive
O=C(/C=C/c1cccc(S(=O)(=O)Nc2ccccc2)c1)NO,Potency,[4],inactive
Cc1cc(C)c(Nc2ccnc(Nc3ccc(C#N)cc3)n2)c(C)c1,Potency,[5],5.15 µM (active)
CC(C)=CCC(O)/C(C)=C/CO[C@@H]1O[C@H](CO)[C@@H](O)[C@H](O)[C@H]1O (stereo not given in full),"activity change, negative = inhibition",[1],0%
same,activity,[2],0%
same,activity,[3],5.19%
same,outcome,[6],inactive
same,outcome,[7],inactive
same,outcome,[8],inactive
same,outcome,[9],inactive
same,outcome,[10],inactive
CN1CCc2nc(C(=O)N[C@@H]3C[C@@H](C(=O)N(C)C)CC[C@@H]3NC(=O)C(=O)Nc3ccc(Cl)cn3)sc2C1,Potency,[4],inactive
N#C[C@@H]1CCCN1C(=O)CNC12CC3CC(CC(O)(C3)C1)C2,Potency,[4],inactive
CC(C)c1cc(C(=O)N2CC[C@@H](NC(=O)C3CC3)C2)n[nH]1,Potency,[4],inactive
COc1ccc(C(=O)C2CCN(CC(=O)N(Cc3nc4c(c(=O)[nH]3)COCC4)CC3CC3)CC2)cc1,Potency,[4],inactive
CC(C)=CCC[C@](C)(O[C@@H]1O[C@H](CO[C@@H]2O[C@H](CO)[C@@H](O)[C@H](O)[C@H]2O)[C@@H](O)[C@H](O)[C@H]1O)C1CC[C@]2(C)[C@@H]1[C@H](O)CC1[C@@]3(C)CC[C@H](O[C@@H]4O[C@H](CO)[C@@H](O)[C@H](O)[C@H]4O[C@@H]4O[C@H](CO)[C@@H](O)[C@H](O)[C@H]4O)C(C)(C)[C@@H]3CC[C@]12C (stereo not given in full),outcome,[6],inactive
same,"activity change, negative = cytotoxicity",[7],3.8% [at 8.32 µM] (inactive)
same,outcome,[8],inactive
same,outcome,[9],inactive
same,outcome,[10],inactive
Cc1ccc(NC(=O)C(=O)NC2CC(C)(C)NC(C)(C)C2)cc1,Potency,[4],inactive
O=C(COc1cccc2c(=O)[nH]ccc12)c1ccccc1,Potency,[4],inactive
CC(C)C[C@H](CC(=O)NO)C(=O)N[C@@H](Cc1ccc2ccccc2c1)C(=O)N[C@@H](C)C(=O)NCCN,Potency,[4],inactive
CCN(CC)Cc1ccc(C(=O)N(CCc2ccccc2OC)[C@@H]2CCNC2)cc1,Potency,[4],inactive
COC(=O)[C@@]1(c2ccc(C)cc2)C[C@H]1CN1CCC(O)(c2ccccc2)CC1,Potency,[4],inactive
same,Potency,[5],inactive
Cc1cc(C)cc(C(=O)NOCCCCCC(=O)NO)c1,Potency,[4],inactive
CCNCc1nc2c(N)nc3ccccc3c2n1CC(C)(C)O,Potency,[4],inactive
